# Reference: PubChem BioAssay (NCI)
# This is part of a sample that, as a whole, favours compounds with a hit. Of some 83,000 tested, about 20% had one in any assay.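 Percent growth is the endpoint: 0 to 100 indicates growth inhibition (40 means 60% inhibition), 0 means no net growth, and negative values indicate cell death.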 Values without a mark were called inactive. The source made the active and inactive calls. How the source made its calls: active means growth percent below 10; inactive means the rest.
# Key:
# Assay in all cases: NCI-60 one-dose screen, 48 h (100 = growth as untreated, 0 = no growth, -100 = all killed)
# Conditions in all cases: 10 µM unless noted
# [1] = test system: NCI-H226 lung
# [2] = test system: NCI-H322M lung
# [3] = test system: HOP-62 NSCLC
# [4] = test system: NCI-H460 lung
# [5] = test system: HOP-92 NSCLC
# [6] = test system: NCI-H522 lung
# [7] = test system: A549/ATCC NSCLC
# [8] = test system: 786-0 renal
# [9] = test system: COLO 205 colon
# [10] = test system: DU-145 prostate
SMILES,growth [1],growth [2],growth [3],growth [4],growth [5],growth [6],growth [7],growth [8],growth [9],growth [10]
Cn1cc(-c2cc(N)n3nc(-c4cn(C)c5ccc(Br)cc45)cc3n2)c2cc(Br)ccc21,109%,86.2%,94.8%,69%,76.9%,102%,91%,94%,118%,60.5%
OC1CCN(CCCOc2c3ccc(Cl)cc3nc3c2oc2ccc(Cl)cc23)CC1,2.57% (active),15%,41%,-75.2% (active),9.66% (active),9.65% (active),-52.9% (active),-99% (active),-11.1% (active),-97.5% (active)
O=C1c2c(c3c4cccnc4[nH]c3c3ccc4ccccc4c23)C(=O)N1CCO,80.7%,95%,64.5%,17.6%,129%,52.8%,78.3%,84%,78.4%,87.2%
NS(=O)(=O)c1cccc(Nc2nc(SCC(=O)c3ccc(Br)cc3)nc3ccccc23)c1,4.97% (active),97.6%,59.5%,38.5%,38.2%,40.8%,60.3%,14.2%,75.8%,69.4%
O=C(N/N=C/c1ccc([N+](=O)[O-])s1)c1[nH]c2ccc(Br)cc2c1-c1ccccc1,23.7%,54.9%,27.2%,-26.1% (active),-7.35% (active),-44.5% (active),14.5%,9.9% (active),-55.5% (active),20.4%
COc1cc(OC)c(C2C(Cl)C(=O)N2Nc2ncnc3ccccc23)cc1OC (stereo not given),90.3%,92.3%,100%,107%,102%,94.2%,105%,98.6%,125%,109%
COc1ccc(C(=O)c2cc(C(=O)/C=C/c3c(Cl)cccc3Cl)c3cc(C)ccn23)cc1,103%,98.3%,98.5%,100%,97.3%,91.5%,99.6%,100%,108%,106%
O=C(CSc1nc2sc3c(c2c(=O)n1-c1ccc(Cl)cc1)CCCC3)N/N=C/c1ccc(F)cc1,113%,104%,105%,81.4%,97.3%,100%,88.1%,98.9%,117%,82.1%
COc1cc2cc(Oc3ccc(NC(=O)c4cccc(C(F)(F)F)c4)cc3)c(C)nc2cc1OCCN1CCCCC1,103%,69.2%,98.1%,-69.4% (active),43.7%,68.9%,19.2%,55.4%,-94.8% (active),59.4%
COc1ccc(COc2ccc(/C=C3/C(=O)Nc4cc(Cl)ccc43)cc2)cc1,89.4%,87.7%,95.4%,98.2%,93.1%,92%,98.7%,110%,101%,98.2%
CCOC(=O)c1c(Nc2ccccc2)nn2c(N)c(C#N)c(-c3ccccc3)nc12,83.3%,94.8%,97.7%,93.2%,81.8%,89.7%,97%,79.5%,87.4%,81.1%
C/C(=C(/c1ccc(Cl)cc1)c1ccc(OCCN)cc1)c1ccc(C)cc1,112%,103%,103%,100%,87.2%,99.4%,97.7%,102%,114%,106%
